Molecules are shown by their SMILES. Some compounds were tested as several samples or in several runs, with calls that do not always agree. Activity calls are given as the source filed them. How the source made its calls: active means hit-call score of the fitted dose curve at least 0.9, where 1 is the maximum; inactive means score below 0.9.

Assay [1] deals with Transcription factor E2F1 (Homo sapiens) (UniProt Q01094). The assay is described as follows: ATG_E2F_CIS: Attagene CIS-FACTORIAL HepG2 Assay for human E2F Transcription Factor 1 (AID 2282935). The conditions noted are these: HepG2 Attagene cis-reporter, E2F reporter RNA transcripts; actives raise or lower the signal. Summed up:
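In this cis-factorial format, endogenous factor activity drives transfected reporters in HepG2; transcripts collected at 24 h are quantified by fluorescence after RT-PCR and capillary separation.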

Assay [2] in a line: ATG_E_Box_CIS: Attagene CIS-FACTORIAL HepG2 Assay for human Enhancer Box (E-box) (AID 2282936). The conditions noted are these: HepG2 E-box cis-reporter transcription, actives raise or lower the signal. The procedure, abridged:
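Measured 24 h post-dosing in HepG2 cells transfected with multiple cis-regulated reporter units, signal being reporter mRNA induction detected by fluorescent RT-PCR with capillary electrophoresis; gain or loss fitted against DMSO.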

Assay [3] can be described thus: ATG_M_61_CIS: Attagene CIS-FACTORIAL HepG2 Assay for M61 Transcription Factor (Internal Marker) (AID 2282937). The conditions noted are these: HepG2 Attagene CIS-FACTORIAL M61 internal marker reporter; actives raise or lower the signal. Summed up:
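Cells were transfected with reporter units under cis-regulatory promoters, treated with chemicals for 24 h, then lysed for RNA. Reporter transcripts were quantified by RT-PCR and capillary electrophoresis, and activity was fitted bidirectionally against DMSO.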

A short description of assay [4]: ATG_EGR_CIS: Attagene CIS-FACTORIAL HepG2 Assay for human Early Growth Response 1 (EGR1) (AID 2282938). To be noted: HepG2 Attagene CIS-FACTORIAL EGR reporter mRNA; actives raise or lower the signal. Summed up: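 Endogenous TF activity in HepG2 liver cells was gauged through cis-promoter reporter constructs transiently transfected. After 24 h dosing, reporter mRNA was quantified by RT-PCR and capillary electrophoresis, and curves fitted in both directions versus DMSO.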

A short description of assay [5]: ATG_M_19_CIS: Attagene CIS-FACTORIAL HepG2 Assay for M19 Transcription Factor (Internal Marker) (AID 2282939). The conditions noted are these: HepG2 Attagene CIS-FACTORIAL M19 internal marker reporter; actives raise or lower the signal. Summed up:
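HepG2, MRTU transient transfection, 24 h dosing. Total RNA → RT-PCR → 6-FAM primer extension → HpaI digest → CE fluorescence. Bidirectional curve fit, DMSO negative control.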

The nature of assay [6]: ATG_ERE_CIS: Attagene CIS-FACTORIAL HepG2 Assay for Estrogen Response Element (ERE) (AID 2282940). To be noted: HepG2 ERE cis-reporter, Attagene RNA transcript; actives raise or lower the signal. Summed up: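 After a 24 h chemical treatment, RNA from reporter-transfected HepG2 cells is reverse-transcribed, PCR-amplified and fluorescently labelled. Fragments separated by capillary electrophoresis give reporter signal; DMSO serves as negative control.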

Assay [7] is described as follows: ATG_Ets_CIS: Attagene CIS-FACTORIAL HepG2 Assay for human Erythroblast Transformation Specific (ETS) (AID 2282941). The conditions noted are these: HepG2 ETS cis-reporter transcription, actives raise or lower the signal. The procedure, abridged:
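Bidirectional fit versus DMSO of reporter mRNA signal, detected by RT-PCR and capillary electrophoresis in HepG2 cells transiently transfected with cis-element reporters and dosed 24 h.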

Assay [8] deals with Hepatocyte nuclear factor 3-beta (Homo sapiens) (UniProt Q9Y261). The assay is described as follows: ATG_FoxA2_CIS: Attagene CIS-FACTORIAL HepG2 Assay for human Forkhead box A2 (FOXA2) (AID 2282942). The conditions noted are these: HepG2 cis-reporter transcription factor activity, 24 h; actives raise or lower the signal. The procedure, abridged:
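Endogenous transcription factor activity was read in HepG2 cells carrying transiently transfected cis-promoter reporter units. After 24 h dosing, reporter mRNA was quantified by RT-PCR and capillary electrophoresis, and values fitted bidirectionally versus DMSO.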

Assay [9] can be described thus: ATG_FoxO_CIS: Attagene CIS-FACTORIAL HepG2 Assay for human Forkhead box O (FoxO) (AID 2282943). To be noted: HepG2 Attagene cis-reporter, FoxO element, mRNA; actives raise or lower the signal. The procedure, abridged:
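Values reflect reporter mRNA induction or loss in HepG2 cells 24 h post-dosing, fitted bidirectionally with DMSO as negative control and baseline. Detection used RT-PCR and fluorescence capillary electrophoresis.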

A short description of assay [10]: ATG_GATA_CIS: Attagene CIS-FACTORIAL HepG2 Assay for human GATA Binding Protein (AID 2282944). To be noted: HepG2 GATA cis-element reporter, Attagene multiplex mRNA; actives raise or lower the signal. Summed up:
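Cells: HepG2, transiently transfected with cis-regulated reporter transcription units. Exposure: 24 h. Detection: RT-PCR plus capillary electrophoresis of FAM-labeled fragments. Analysis: bidirectional, DMSO as baseline.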

Sequence of Hepatocyte nuclear factor 3-beta (Homo sapiens) (Q9Y261 whole entry, looked up): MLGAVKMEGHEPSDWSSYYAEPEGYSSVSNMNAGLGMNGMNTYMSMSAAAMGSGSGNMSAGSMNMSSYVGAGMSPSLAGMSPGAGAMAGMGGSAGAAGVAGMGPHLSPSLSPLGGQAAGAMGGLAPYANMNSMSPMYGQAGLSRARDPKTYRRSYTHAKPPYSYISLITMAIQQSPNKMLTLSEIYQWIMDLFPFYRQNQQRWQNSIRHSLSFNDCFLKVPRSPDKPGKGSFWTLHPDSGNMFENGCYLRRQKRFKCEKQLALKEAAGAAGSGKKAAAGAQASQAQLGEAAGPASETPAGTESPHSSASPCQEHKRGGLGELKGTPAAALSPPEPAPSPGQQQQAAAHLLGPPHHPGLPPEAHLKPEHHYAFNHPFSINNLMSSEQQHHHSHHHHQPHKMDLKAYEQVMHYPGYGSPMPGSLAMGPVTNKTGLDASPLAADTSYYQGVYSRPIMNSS
Sequence of Transcription factor E2F1 (Homo sapiens) (Q01094 whole entry, looked up): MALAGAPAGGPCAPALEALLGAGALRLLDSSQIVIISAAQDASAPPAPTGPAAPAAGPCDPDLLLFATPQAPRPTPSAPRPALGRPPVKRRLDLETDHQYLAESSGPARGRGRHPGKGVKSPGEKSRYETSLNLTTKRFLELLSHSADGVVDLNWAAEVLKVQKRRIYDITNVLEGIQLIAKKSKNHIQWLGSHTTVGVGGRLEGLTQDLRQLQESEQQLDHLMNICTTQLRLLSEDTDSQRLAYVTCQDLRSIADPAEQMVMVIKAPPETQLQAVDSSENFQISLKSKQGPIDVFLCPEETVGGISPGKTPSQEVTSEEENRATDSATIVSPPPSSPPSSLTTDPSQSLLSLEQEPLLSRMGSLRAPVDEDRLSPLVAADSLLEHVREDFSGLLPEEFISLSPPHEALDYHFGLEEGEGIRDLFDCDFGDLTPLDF

The term AC50 denotes the midpoint of the concentration-response curve, whichever way the signal moves. In the case of `CC(Cc1ccc(O)c(O)c1)C(C)Cc1ccc(O)c(O)c1` (stereo unspecified), the AC50 in assay [1] is 33.4 µM (active); in [4], 20.5 µM (active); in assay [6], 8.81 µM (active). Besides, the result in [2], in [3], in assay [5], in assay [7], in [8] and in assay [9] was inactive. Also, the compound was called inactive in assay [10].
`OCCCC(F)(F)C(F)(F)C(F)(F)C(F)(F)C(F)(F)C(F)(F)C(F)(F)F`: the compound was called inactive in assay [1], in [2], in assay [3], in assay [4], in assay [5] and in [6]. The result in [7], in assay [8], in assay [9] and in assay [10] was inactive. Moreover, the half-maximal activity concentration (AC50) was 72.9 µM (active) in [2]; 80.6 µM (active) in [4]; 264 µM (active) in assay [5]; 19.9 µM (active) in assay [6]; 50 µM (active) in assay [7]; 65.3 µM (active) in [9]. Further, the half-maximal activity concentration (AC50) in [10] is 78.9 µM (active).
Regarding `Nc1ccc(S(=O)(=O)Nc2nccs2)cc1`, the outcome in assay [1], in assay [2], in assay [3], in [4], in assay [5] and in [6] was inactive. In addition, the outcome in [7], in assay [8], in assay [9] and in assay [10] was inactive.
On to `CCCCCCS`, for which the compound was called inactive in assay [1], in assay [2], in assay [3], in assay [4], in assay [5] and in [6]. Also, the result in assay [7], in assay [8], in [9] and in [10] was inactive.
Turning to `CCCCCCCCC(F)(F)C(F)(F)C(F)(F)C(F)(F)C(F)(F)C(F)(F)F`, the call in assay [1], in [2], in assay [3], in assay [4], in [5] and in assay [6] was inactive. Also, the compound was classed as inactive in assay [7], in assay [8], in assay [9] and in assay [10].
Consider `CN(C)Cc1ccccc1O`, for which the outcome in [1], in [2], in assay [3], in [4], in [5] and in assay [6] was inactive. The compound was classed as inactive in assay [7], in assay [8], in assay [9] and in [10].
Take `CCO[Si](CCC(F)(F)C(F)(F)C(F)(F)C(F)(F)C(F)(F)C(F)(F)F)(OCC)OCC`: the compound was called inactive in assay [1], in [2], in [3], in assay [4], in assay [5] and in [6]. Moreover, the call in assay [7], in [8], in [9] and in assay [10] was inactive.
In the case of `c1ccc(-c2ccccc2-c2ccccc2)cc1`, the call in [1], in [2], in assay [3], in assay [4], in [5] and in assay [7] was inactive. Further, the call in [8], in [9] and in assay [10] was inactive. Also, the concentration at half-maximal activity (AC50) in [6] was 3.47 µM (active).
With `O=S(=O)(OCCOC(F)(F)F)C(F)(F)F`, the compound was classed as inactive in [1], in assay [2], in assay [3], in assay [4], in assay [5] and in [6]. Also, the compound was classed as inactive in assay [7], in assay [8], in assay [9] and in assay [10].
For `FC(F)(F)C(F)(F)C(F)(F)C(F)(F)C(F)(F)C(F)(F)C(F)(F)C(F)(F)CCS`, the call in [1], in assay [2], in assay [3], in assay [4], in assay [5] and in [6] was inactive. The result in assay [7], in [8], in assay [9] and in [10] was inactive.
As for `C=C(C)C(=O)OCC(F)(F)C(F)(F)C(F)(F)F`, the call in assay [1], in assay [2], in [3], in assay [4], in assay [5] and in assay [6] was inactive. Besides, the compound was classed as inactive in assay [7], in assay [8], in assay [9] and in assay [10]. Besides, in assay [6], the concentration at half-maximal activity (AC50) was 30.8 µM (active).
Turning to `O=C(CC(=O)C(F)(F)C(F)(F)F)C(F)(F)F`, the result in assay [1], in assay [2], in [3], in assay [4], in assay [5] and in assay [6] was inactive. In addition, the result in assay [7], in assay [8], in assay [9] and in [10] was inactive.
For the compound `CCN(CC)c1ccc2c(C)cc(=O)oc2c1`, the compound was classed as inactive in assay [1], in [2], in [3], in assay [4], in assay [5] and in [6]. Further, the compound was called inactive in assay [7], in assay [8], in assay [9] and in [10].
Turning to `FC(F)(F)C(F)(F)CNCC(F)(F)C(F)(F)F`, the outcome in [1], in assay [2], in assay [3], in [4], in assay [5] and in assay [6] was inactive. Besides, the result in [7], in assay [8], in assay [9] and in assay [10] was inactive.
As for `CCCCCCC(C)OC(=O)CCCCC(=O)OC(C)CCCCCC` (stereo unspecified), the compound was called inactive in [1], in [2], in [3], in [4], in assay [5] and in [6]. Besides, the outcome in [7], in assay [9] and in assay [10] was inactive.
As to `FC(F)(F)C(F)(F)C(F)(F)C(F)(F)C(F)(F)C(F)(F)C(F)(F)C(F)(F)F`, the outcome in assay [1], in assay [2], in [3], in assay [4], in assay [5] and in assay [6] was inactive. Further, the compound was called inactive in assay [7], in assay [8], in assay [9] and in assay [10].
For `CCCCC(CC)COP(=O)(O)OCC(CC)CCCC` (stereo unspecified), the outcome in assay [1], in assay [2], in [3], in assay [4], in [5] and in assay [6] was inactive. Moreover, the call in [7], in assay [8], in [9] and in assay [10] was inactive.
For `FC(F)(F)C(F)(F)C(F)(F)CI`, the call in assay [1], in [2], in assay [3], in assay [4], in assay [5] and in [6] was inactive. Also, the result in assay [7], in assay [8], in assay [9] and in assay [10] was inactive.
As to `O=C(O)C(F)(F)C(F)(F)C(F)(F)C(F)(F)F`, the outcome in [1], in [2], in [3], in assay [4], in assay [5] and in assay [6] was inactive. Also, the result in assay [7], in [8], in assay [9] and in assay [10] was inactive.
For the compound `O=S(=O)(O)c1ccc2ccccc2c1`, the compound was called inactive in assay [1], in assay [2], in [3], in assay [4], in assay [5] and in assay [6]. Moreover, the result in assay [7], in assay [9] and in [10] was inactive.
In the case of `O=C(O)C(F)(F)C(F)(F)OC(F)(F)F`, the compound was called inactive in assay [1], in assay [2], in assay [3], in assay [4], in assay [5] and in assay [6]. Also, the outcome in assay [7], in assay [8], in assay [9] and in assay [10] was inactive.
Consider `Nc1cc(Cl)c(N)c(Cl)c1`, for which the result in assay [1], in assay [2], in assay [3], in assay [4], in assay [5] and in assay [7] was inactive. In addition, the call in [8], in [9] and in assay [10] was inactive. Besides, the AC50 in assay [6] was 7.29 µM (active).

(Values after PubChem BioAssay (EPA / NIEHS).)
